Pf growth 96h – P. falciparum growth inhibition at 96 hour, primary screen for plastid delayed-death inhibitors; P. falciparum luciferase reporter growth, 96 h; Potency, µM (titrated, usually from 28.7 µM), for inactives: at the highest dose activity change, negative = inhibition, usual class: inhibitors; hit rate 6.9% among 320,000; AID 504834; note: potency is the fitted concentration of half-maximal effect; % is set by controls: 0 for no effect and ±100 for the full control effect
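Parasite growth measured via integrated firefly luciferase reporter in P. falciparum. Infected erythrocytes at 2% hematocrit, 0.05% parasitemia final were treated 96 hours at 37 C under 5% CO2, and luminescence was read.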
Cycloheximide cs – counter-screen for Shiga toxin inhibitors: cycloheximide protein synthesis inhibition. cell reporter, cycloheximide protein synthesis inhibition counterscreen. max response, %. hit rate 12% among 300,000. AID 2314; in the data active = max response mostly above about 13%, no sharp cut-off; inactive = mostly below about 14%; note: read at 38.3 µM for the half of the compounds with a filed dose; 0% is about no effect
Shiga toxin inh – blocks Shiga toxin action in Vero cells | inhibition, % at 38.7 µM | hit rate 9.2% among 290,000 | Vero cells, Shiga toxin protein synthesis inhibition reporter; in the data active = inhibition mostly above about 28%, no sharp cut-off; inactive = mostly below about 43%; note: 0% is about no effect
Pf growth 48h – inhibits P. falciparum growth in the first generation, 48 h; P. falciparum luciferase growth in erythrocytes, 48 h; Potency, µM (top dose mostly 28.7 µM), for inactives: at the top dose activity change, negative = inhibition, most hits filed as inhibitors; hit rate 5.9% among 310,000; AID 504832; note: potency is the fitted concentration of half-maximal effect; % is set by controls: 0 for no effect and ±100 for the full control effect
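Luciferase-expressing P. falciparum in infected erythrocytes (2% hematocrit, 0.1% parasitemia final) in RPMI 1640/0.5% Albumax were exposed to compound for 48 hours at 37 C, 5% CO2; growth read as luminescence.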
Starred values were filed as active, the others as inactive; ? = inconclusive; nt = no result given; + = active, no number; [ ] = remark or other dose. Shown are actives, neighbours in structure and some others; about 21% of the full set was active somewhere. Unless noted, calls come from the whole dose curve; as a rule, active = well fitted inhibition curve with a large enough effect; inconclusive = small, poorly fitted or top-dose-only effect, or another doubt; inactive = no such curve, though single readings can be large or run the other way.

SMILES	Pf growth 96h	Cycloheximide cs	Shiga toxin inh	Pf growth 48h
CCOC(=O)C1(Cc2cccc(Cl)c2)CCCN(C(=O)c2c(CC)noc2C)C1 (stereo not drawn)	?	41*	24*	?
Cc1c(C(=O)NC2=NCCS2)oc2ccccc12	16%	33*	56*	164%
O=C(Cn1ncc2c1-c1ccccc1OC2)Nc1ccc(Cl)cn1	26%	-1	1	3%
O=C(CCc1ccccc1)NC(=S)Nc1ccccc1Br	23%	13	52*	12%
Cc1cc(C)nc(SCC(=O)N/N=C/c2ccc3c(c2)OCO3)n1	-5%	39*	60*	27%
Cc1cc(C)cc(C(=O)Nc2nc3ccccc3[nH]2)c1	?	35*	121*	?
O=C(N/N=C/C(Cl)=C/c1ccccc1)c1ccccn1	?	33*	76*	-45%
CCCNC(=O)C(=O)Nc1ccc2c(c1)N(S(=O)(=O)c1cccs1)CCC2	56%	nt	nt	1%
COc1ccccc1/C=C\C(=O)NCC(=O)N/N=C/c1cccc(OC)c1O	1%	-1	-6	7%
O=C(N/N=C/c1cn(Cc2ccccc2)c2ccccc12)c1cc(O)cc(O)c1	?	-3	-8	?
CCCOc1cccc(C(=O)N/N=C/c2ccoc2)c1	-28%	31*	28	18%
O=C(N=C1SC2CS(=O)(=O)CC2N1Cc1ccc(Cl)cc1)C1CC1 (stereo not drawn)	13%	-2	-4	4%
O=C(Nc1cccc(Cl)c1)N(Cc1nc2ccccc2c(=O)[nH]1)Cc1cccs1	?	8	-4	7.4µM*
COc1cccc2cc(C(=O)NC(C)c3ccccc3)c(=O)oc12 (stereo not drawn)	-1%	9	-13	31%
O=C(c1cc2nc(C3CC3)cc(C(F)F)n2n1)N1CCOCC1	48%	10	32*	26%
CCCCC(=O)N/N=C/c1ccc(-c2ccc([N+](=O)[O-])cc2)o1	9.3µM*	14	25*	-24%
Cc1cc(C)n(C(=O)CNC(=O)c2cccc(Cl)c2)n1	-18%	4	27	1%
Clc1ncnc2c1oc1ccccc12	?	37*	+	127%
Oc1c(/C=C/C=C/C=Nc2ccccc2)sc(=S)n1Cc1ccccc1	2%	25*	72*	-10%
Cc1ccc(S(=O)(=O)Nc2nc3ccc(S(C)(=O)=O)cc3s2)cc1	12µM*	-1	-11	-12%
CC(Oc1ccc2c3c(c(=O)oc2c1)CCC3)C(=O)NC1CCN(Cc2ccccc2)CC1 (stereo not drawn)	?	-4	-1	?
CC1CC(C)CN(S(=O)(=O)c2ccc(NC(=O)C3CC(=O)N(Cc4ccccc4)C3)cc2)C1 (stereo not drawn)	?	-1	-3	?
COc1ccc(OC)c(Cc2nnc(CCC(=O)NC(C3CC3)C3CC3)o2)c1	25%	-2	59	12%
CCc1nn(C(C)C(=O)NC2CCCCCC2)c(=O)c2cc3occc3n12 (stereo not drawn)	116%	-4	7	-2%
CC1CCN(C(=O)CCc2nnc(-c3ccccc3)o2)CC1	?	43*	97*	16%
SMILES	Pf growth 96h	Cycloheximide cs	Shiga toxin inh	Pf growth 48h
CC(=O)N1CCN(c2ccc(NC(=O)c3ccccc3)cc2)CC1	?	23*	39*	54%
COc1ccc(CNc2ccc(N3CCOCC3)cc2)cc1	57%	22*	73	-10%
COc1cccc(CN(C(=O)/C=C/c2ccco2)C2CCS(=O)(=O)C2)c1 (stereo not drawn)	?	5	-7	6%
c1ccc(-n2ncc3c(NCC4CCCO4)ncnc32)cc1 (stereo not drawn)	24%	-2	-4	14%
Cc1ccccc1CSc1nnc(-c2cnccn2)n1C	55%	31*	57*	48%
O=C(c1cc(-c2ccccn2)nc2c(Cl)cccc12)N1CCN(C(=O)C2CCCO2)CC1 (stereo not drawn)	nt	12	3	-16%
Cc1sc2ncnc(N3CCC(C(=O)Nc4nc(-c5cccs5)cs4)CC3)c2c1C	10µM*	nt	nt	?
CN1CCN(c2ccccc2NC(=O)c2cc3c(s2)-c2ccccc2OC3)CC1	?	-6	-7	10µM*
CC1(C)CC(=O)C2=C(C1)NC1=C(C(=O)c3ccccc31)C2c1ccc(O)cc1 (stereo not drawn)	?	-2	-5	?
C=CCSc1nnc(NC(=O)c2cn(CC)c3nc(C)ccc3c2=O)s1	?	3	-6	-27%
Clc1ccc(Cn2ccc(-c3ccc4c(c3)OCO4)n2)cc1Cl	123%	9	38	7%
Cc1cc(NC(=O)C(Cl)(Cl)Cl)no1	12%	-2	-7	42%
S=C(Nc1ccccc1Cl)N(Cc1ccccc1)Cc1ccccn1	1µM*	9	24	?
Cc1ccc2c(CC(=O)Nc3ccc(N4CCN(C)CC4)cc3C)coc2c1	?	18*	47	?
N#Cc1cccnc1N1CCN(C(=O)c2cccs2)CC1	2%	8	-10	15%
CCCC(C(=O)OCC)P(=O)(c1ccccc1)c1ccccc1 (stereo not drawn)	?	-1	12	nt
O=C(Cc1cccs1)Nc1nc2c(ccc3ccccc32)s1	nt	34*	86*	41%
CCCSc1nnc(CSc2nc(C)cc(C)n2)n1C	10µM*	5	-7	-12%
CC1CN(CC(=O)Nc2ccc([N+](=O)[O-])cc2Br)CC(C)O1 (stereo not drawn)	1%	-4	-11	-9%
CSCCC(NC(=O)c1ccccc1)C(=O)N1CC(C)OC(C)C1 (stereo not drawn)	-2%	nt	nt	-10%
CCC(=O)NN1CCc2cc3ccc(C)cc3nc21	24%	-3	-4	-5%
CCN(CC)CCC(c1cc(OC)c(OC)c(OC)c1)c1c(O)cc(OC)cc1OC (stereo not drawn)	2.9µM*	-4	16	3.3µM*
Cc1cccc2c(=O)c(C(=O)NCCc3ccccc3)c[nH]c12	4.7µM*	15	nt	21%
COc1ccc(C(=O)Nc2nc3ccccc3[nH]2)cc1S(=O)(=O)N1CCCC1	nt	19*	75*	-27%
COc1ccc(NC(=O)Cn2c3ccccc3c3nc4n(c(=O)c32)CCS4)cc1	19%	-1	-12	5%
CCOC(=O)[C@@H]1[C@H]2COc3ccccc3[C@@H]2N2C(=O)N(c3cccc(Cl)c3)C(=O)[C@]12C	?	3	14	?
COc1ccc(NC(=O)C2CCCN(S(=O)(=O)c3ccc4c(c3)CCCN4C(C)=O)C2)cc1Cl (stereo not drawn)	20%	1	33	?
COc1ccc(CC(=O)N/N=C(\C)CC(=O)Nc2ccc(N(C)C)cc2)cc1OC	21%	-3	-5	?
CC(C)CC(=O)N/C(N)=N/c1nc2ccccc2o1	201%	51*	103*	292%
CCOC(=O)c1nc2ccccc2c(=O)[nH]1	45%	37*	54*	51%

Source: PubChem BioAssay
